According to the supplement of paper PMC11732987, “Enantioselective OTUD7B fragment discovery through chemoproteomics screening and high-throughput optimisation” (Communications Chemistry, 2025):

Legend:
Test in all cases: log2 ratio of Biotin-Ahx-Ub-VS probe labelling (fragment/DMSO); higher = less target engagement (more negative = stronger competition), active = hit call of the paper (q ≤ 0.05, log2 ratio ≤ -1)
Settings in all cases: compound concentration: 200 uM; treatment time: 3 h
USP34 = USP34 (UniProt Q70CQ2)
Summary of the method: (§1)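 The table lists average log2 ratios of fragment over vehicle, from an unpaired t-test on global-median-normalised Spectronaut label-free quantities. Proteins with ≥2 unique peptides were used. Samples were HEK293T lysate (495 µg) treated in triplicate with fragment at 200 µM or vehicle for 3 h, then with Biotin-Ahx-Ub-VS (0.5 µM final) for 1 h, with labelled DUBs NeutrAvidin-enriched and run by diaPASEF LC-MS/MS.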

USP36 = target: T1, USP36 (UniProt Q9P275)
T1 sequence (whole entry): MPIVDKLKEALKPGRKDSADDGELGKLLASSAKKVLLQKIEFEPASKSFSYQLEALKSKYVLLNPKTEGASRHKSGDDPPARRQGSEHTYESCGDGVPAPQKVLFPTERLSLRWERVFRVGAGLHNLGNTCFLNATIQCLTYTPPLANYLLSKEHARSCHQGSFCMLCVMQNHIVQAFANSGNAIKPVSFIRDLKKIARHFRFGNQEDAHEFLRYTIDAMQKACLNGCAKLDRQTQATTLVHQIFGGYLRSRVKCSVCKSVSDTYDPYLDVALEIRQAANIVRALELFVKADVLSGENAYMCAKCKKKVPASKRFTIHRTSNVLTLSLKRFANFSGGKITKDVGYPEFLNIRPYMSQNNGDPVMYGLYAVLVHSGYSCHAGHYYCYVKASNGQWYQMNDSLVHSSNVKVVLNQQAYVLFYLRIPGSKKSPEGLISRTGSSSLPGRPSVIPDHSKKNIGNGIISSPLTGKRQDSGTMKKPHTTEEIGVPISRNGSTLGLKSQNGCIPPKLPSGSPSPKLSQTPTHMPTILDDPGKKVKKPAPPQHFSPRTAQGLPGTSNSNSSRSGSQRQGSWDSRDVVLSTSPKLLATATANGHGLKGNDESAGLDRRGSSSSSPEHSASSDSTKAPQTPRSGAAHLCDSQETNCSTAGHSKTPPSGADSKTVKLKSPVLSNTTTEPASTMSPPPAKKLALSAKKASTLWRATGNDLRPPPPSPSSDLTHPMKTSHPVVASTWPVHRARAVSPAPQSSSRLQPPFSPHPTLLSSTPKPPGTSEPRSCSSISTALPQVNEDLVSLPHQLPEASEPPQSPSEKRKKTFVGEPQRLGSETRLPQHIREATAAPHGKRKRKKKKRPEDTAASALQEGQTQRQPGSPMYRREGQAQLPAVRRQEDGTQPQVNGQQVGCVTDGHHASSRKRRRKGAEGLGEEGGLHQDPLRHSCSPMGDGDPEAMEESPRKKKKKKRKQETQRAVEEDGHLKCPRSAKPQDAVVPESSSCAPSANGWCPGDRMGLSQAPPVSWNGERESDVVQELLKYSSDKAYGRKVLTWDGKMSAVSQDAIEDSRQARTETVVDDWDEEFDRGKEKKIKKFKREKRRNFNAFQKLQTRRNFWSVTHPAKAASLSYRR
Summary of the method: as §1

USP38 = target: T2, USP38 (UniProt Q8NB14)
T2 sequence (whole entry): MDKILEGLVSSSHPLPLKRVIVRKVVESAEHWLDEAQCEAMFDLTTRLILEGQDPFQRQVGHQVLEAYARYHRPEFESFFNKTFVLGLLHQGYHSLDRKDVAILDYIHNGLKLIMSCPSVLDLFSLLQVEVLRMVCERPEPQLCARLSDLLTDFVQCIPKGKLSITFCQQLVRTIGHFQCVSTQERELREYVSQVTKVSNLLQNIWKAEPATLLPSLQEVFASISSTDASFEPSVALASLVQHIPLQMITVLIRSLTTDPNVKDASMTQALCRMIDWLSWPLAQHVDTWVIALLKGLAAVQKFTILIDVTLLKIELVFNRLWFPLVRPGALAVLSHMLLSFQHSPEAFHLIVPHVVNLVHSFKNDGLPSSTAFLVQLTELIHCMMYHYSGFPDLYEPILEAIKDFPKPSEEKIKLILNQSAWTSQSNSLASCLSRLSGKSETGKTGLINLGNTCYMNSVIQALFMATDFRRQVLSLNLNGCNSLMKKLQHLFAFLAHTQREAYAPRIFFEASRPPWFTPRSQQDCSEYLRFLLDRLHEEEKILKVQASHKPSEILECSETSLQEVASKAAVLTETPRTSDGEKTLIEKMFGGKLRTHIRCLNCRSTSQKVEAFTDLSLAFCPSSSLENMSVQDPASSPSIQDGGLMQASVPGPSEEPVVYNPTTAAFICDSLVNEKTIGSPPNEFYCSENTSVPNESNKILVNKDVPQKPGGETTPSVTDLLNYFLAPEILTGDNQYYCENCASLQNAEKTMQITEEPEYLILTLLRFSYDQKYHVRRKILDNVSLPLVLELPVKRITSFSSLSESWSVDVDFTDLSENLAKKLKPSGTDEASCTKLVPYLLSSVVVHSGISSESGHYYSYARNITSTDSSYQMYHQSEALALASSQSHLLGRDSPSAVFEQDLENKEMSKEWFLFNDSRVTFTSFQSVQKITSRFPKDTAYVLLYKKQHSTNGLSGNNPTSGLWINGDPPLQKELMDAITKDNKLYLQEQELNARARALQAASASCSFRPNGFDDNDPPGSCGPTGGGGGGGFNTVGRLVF
Summary of the method: as §1

USP39 = target: T3, USP39 (UniProt Q53GS9)
T3 sequence (whole entry): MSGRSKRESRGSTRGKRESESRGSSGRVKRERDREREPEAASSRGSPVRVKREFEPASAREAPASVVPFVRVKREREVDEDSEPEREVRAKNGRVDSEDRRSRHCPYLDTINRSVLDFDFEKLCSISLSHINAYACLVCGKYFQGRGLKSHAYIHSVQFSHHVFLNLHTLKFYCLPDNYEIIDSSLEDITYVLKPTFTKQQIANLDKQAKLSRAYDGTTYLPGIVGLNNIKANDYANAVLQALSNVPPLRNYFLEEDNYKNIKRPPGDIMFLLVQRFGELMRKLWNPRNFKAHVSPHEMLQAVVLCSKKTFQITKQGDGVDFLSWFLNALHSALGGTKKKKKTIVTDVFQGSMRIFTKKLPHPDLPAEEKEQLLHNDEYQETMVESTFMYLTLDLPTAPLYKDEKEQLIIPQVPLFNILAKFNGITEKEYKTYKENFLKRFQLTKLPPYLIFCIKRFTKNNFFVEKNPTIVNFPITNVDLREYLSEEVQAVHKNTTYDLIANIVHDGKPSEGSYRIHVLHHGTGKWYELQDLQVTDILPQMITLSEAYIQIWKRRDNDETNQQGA
Summary of the method: as §1

USP4 = target: T4, USP4 (UniProt Q13107)
T4 sequence (whole entry): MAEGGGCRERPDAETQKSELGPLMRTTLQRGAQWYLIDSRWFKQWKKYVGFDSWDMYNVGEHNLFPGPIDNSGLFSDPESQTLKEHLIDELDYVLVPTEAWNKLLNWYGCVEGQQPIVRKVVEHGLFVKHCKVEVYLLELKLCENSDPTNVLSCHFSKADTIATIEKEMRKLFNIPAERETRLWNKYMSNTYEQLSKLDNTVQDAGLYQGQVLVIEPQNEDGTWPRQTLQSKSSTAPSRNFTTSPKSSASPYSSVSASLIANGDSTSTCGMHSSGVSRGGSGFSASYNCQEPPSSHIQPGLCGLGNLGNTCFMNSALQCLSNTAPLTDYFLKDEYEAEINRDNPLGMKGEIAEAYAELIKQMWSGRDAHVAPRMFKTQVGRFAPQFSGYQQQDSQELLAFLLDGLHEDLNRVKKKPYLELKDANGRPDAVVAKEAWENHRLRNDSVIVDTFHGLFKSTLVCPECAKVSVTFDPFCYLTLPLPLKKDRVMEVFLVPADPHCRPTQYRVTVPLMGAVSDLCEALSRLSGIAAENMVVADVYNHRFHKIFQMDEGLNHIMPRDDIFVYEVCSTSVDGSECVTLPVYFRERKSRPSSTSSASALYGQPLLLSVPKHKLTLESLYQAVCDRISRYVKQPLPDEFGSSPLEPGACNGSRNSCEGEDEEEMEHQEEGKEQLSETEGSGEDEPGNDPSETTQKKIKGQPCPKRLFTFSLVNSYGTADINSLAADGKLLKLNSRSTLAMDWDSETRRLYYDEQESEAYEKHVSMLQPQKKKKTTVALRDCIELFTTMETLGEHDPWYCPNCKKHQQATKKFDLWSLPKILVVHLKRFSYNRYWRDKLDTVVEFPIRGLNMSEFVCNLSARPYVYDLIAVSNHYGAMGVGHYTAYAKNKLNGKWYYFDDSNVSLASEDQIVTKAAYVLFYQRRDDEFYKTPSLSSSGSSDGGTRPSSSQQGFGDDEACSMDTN
Summary of the method: as §1

Measured: log2 ratio of Biotin-Ahx-Ub-VS probe labelling

USP34, sequence (Q70CQ2 whole entry, the tested form may be a part): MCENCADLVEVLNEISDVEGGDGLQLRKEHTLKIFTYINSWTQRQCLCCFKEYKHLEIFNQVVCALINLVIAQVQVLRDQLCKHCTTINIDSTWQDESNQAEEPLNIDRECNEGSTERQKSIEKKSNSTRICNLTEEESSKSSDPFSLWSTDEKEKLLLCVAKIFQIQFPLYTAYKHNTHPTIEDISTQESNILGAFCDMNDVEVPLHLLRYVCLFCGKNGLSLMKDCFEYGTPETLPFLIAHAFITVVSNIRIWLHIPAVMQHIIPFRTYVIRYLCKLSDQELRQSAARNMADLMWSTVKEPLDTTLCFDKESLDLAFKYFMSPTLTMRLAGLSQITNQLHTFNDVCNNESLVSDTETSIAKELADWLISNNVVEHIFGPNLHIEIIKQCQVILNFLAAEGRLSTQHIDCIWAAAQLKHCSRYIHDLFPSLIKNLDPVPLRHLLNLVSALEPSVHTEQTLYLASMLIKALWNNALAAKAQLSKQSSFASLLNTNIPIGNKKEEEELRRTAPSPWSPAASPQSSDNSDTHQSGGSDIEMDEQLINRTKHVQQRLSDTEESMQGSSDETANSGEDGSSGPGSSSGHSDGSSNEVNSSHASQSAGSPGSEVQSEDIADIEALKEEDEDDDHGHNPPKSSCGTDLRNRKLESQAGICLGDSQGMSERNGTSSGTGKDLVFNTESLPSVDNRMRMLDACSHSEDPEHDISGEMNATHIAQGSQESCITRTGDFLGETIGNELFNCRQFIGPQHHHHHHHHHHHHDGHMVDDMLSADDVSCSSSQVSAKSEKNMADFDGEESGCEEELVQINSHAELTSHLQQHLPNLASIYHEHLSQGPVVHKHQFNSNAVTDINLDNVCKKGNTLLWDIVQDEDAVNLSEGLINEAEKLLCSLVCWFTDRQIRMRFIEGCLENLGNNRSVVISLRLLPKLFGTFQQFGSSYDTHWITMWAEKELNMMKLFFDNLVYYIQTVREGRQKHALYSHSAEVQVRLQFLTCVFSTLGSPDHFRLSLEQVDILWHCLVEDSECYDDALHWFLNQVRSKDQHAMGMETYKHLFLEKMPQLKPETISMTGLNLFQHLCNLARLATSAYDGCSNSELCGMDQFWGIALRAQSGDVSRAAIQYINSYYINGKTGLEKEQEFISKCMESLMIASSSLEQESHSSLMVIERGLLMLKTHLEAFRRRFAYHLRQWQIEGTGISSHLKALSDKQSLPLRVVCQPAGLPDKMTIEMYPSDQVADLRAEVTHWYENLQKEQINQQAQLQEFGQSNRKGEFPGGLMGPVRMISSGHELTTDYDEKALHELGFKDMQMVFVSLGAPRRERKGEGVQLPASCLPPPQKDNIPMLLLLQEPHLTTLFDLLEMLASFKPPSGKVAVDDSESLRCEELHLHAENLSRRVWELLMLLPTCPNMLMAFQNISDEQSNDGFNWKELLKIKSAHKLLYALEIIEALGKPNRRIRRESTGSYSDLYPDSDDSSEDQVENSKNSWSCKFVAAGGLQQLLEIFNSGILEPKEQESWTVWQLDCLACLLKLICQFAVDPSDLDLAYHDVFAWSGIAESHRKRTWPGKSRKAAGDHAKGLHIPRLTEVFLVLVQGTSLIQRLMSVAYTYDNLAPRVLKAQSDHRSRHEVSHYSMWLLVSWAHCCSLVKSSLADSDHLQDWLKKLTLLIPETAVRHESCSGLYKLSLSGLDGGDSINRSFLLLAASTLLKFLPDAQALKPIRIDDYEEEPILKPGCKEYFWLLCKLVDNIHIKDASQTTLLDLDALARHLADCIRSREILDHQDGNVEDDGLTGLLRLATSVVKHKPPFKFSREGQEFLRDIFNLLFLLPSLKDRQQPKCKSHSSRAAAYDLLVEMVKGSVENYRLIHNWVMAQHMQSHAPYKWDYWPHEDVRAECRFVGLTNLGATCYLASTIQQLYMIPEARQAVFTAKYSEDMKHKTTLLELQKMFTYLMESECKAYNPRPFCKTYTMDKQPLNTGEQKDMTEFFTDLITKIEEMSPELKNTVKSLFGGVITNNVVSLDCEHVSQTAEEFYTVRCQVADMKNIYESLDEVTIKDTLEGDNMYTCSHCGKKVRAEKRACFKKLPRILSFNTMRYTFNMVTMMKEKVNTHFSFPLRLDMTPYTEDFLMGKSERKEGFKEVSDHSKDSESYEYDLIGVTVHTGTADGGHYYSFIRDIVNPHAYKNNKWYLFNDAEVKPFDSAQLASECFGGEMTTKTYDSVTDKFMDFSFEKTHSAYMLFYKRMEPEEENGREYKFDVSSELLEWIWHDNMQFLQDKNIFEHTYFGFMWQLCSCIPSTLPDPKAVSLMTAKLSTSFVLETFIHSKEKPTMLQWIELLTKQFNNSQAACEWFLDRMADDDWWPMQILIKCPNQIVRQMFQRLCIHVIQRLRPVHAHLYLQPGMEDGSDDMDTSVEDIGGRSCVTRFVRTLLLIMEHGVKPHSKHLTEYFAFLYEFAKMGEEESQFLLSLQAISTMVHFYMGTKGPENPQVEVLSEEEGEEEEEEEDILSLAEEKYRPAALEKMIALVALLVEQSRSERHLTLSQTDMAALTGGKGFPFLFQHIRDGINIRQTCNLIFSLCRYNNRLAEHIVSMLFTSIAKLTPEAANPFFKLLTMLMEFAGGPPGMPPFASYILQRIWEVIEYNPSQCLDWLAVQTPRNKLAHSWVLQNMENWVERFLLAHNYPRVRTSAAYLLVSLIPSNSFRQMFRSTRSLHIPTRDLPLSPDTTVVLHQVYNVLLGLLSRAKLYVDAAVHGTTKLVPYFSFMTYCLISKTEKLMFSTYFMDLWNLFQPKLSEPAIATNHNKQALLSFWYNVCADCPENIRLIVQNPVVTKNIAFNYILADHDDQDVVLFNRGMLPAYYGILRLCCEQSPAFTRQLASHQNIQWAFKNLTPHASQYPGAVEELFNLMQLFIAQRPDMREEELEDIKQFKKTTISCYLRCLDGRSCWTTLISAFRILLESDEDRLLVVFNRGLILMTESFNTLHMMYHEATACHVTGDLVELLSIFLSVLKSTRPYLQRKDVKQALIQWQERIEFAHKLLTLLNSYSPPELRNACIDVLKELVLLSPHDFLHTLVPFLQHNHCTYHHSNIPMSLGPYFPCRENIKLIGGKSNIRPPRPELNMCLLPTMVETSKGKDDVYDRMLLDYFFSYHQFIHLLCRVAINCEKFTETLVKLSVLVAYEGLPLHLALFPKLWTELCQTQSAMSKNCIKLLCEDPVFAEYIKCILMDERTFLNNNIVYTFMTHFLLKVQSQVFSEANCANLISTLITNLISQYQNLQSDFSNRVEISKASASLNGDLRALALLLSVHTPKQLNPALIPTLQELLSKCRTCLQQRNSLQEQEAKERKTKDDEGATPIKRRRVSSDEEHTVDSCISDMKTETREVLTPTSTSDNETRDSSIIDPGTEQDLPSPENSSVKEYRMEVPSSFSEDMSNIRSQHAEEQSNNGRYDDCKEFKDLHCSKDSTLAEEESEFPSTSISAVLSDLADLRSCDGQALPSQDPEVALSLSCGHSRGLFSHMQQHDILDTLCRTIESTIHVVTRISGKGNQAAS

COc1ccc(Cl)cc1NC(=O)CCl
inactive: USP34 -0.301 | USP36 -0.44 | USP38 -0.283 | USP39 0.264 | USP4 -0.469
